SMILES strings stand for the structures.

In assay [1] the target is T1, Mitogen-activated protein kinase 12 (Homo sapiens) (UniProt P53778).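 Note: values are averaged p38gamma kinase inhibition readings, compounds tested at 1 µM.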
T1 sequence (whole entry): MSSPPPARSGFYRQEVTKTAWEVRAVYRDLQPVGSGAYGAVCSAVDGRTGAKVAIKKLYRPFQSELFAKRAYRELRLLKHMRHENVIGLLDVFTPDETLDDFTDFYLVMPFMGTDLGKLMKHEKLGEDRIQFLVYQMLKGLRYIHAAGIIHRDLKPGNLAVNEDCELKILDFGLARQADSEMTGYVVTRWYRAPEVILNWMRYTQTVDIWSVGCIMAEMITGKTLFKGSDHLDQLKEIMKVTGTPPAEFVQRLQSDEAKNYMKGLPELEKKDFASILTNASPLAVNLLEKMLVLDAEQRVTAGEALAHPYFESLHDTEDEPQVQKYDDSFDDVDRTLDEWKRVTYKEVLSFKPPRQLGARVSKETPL
To be noted: at 1 µM.

For assay [2], the target named is SRSF protein kinase 1 (Homo sapiens) (UniProt Q96SB4). The conditions noted are these: at 0.1 µM.
Assay [3] has the same target. To be noted: at 1 µM.
Assay [4] has as its target Phosphatidylinositol 4,5-bisphosphate 3-kinase catalytic subunit alpha isoform (Homo sapiens) (UniProt P42336). The conditions noted are these: at 0.1 µM.
For assay [5] the target is unchanged. The conditions noted are these: at 1 µM.
Assay [6] addresses T2, Phosphatidylinositol 4,5-bisphosphate 3-kinase catalytic subunit delta isoform (Homo sapiens) (UniProt O00329).
T2 sequence (whole entry): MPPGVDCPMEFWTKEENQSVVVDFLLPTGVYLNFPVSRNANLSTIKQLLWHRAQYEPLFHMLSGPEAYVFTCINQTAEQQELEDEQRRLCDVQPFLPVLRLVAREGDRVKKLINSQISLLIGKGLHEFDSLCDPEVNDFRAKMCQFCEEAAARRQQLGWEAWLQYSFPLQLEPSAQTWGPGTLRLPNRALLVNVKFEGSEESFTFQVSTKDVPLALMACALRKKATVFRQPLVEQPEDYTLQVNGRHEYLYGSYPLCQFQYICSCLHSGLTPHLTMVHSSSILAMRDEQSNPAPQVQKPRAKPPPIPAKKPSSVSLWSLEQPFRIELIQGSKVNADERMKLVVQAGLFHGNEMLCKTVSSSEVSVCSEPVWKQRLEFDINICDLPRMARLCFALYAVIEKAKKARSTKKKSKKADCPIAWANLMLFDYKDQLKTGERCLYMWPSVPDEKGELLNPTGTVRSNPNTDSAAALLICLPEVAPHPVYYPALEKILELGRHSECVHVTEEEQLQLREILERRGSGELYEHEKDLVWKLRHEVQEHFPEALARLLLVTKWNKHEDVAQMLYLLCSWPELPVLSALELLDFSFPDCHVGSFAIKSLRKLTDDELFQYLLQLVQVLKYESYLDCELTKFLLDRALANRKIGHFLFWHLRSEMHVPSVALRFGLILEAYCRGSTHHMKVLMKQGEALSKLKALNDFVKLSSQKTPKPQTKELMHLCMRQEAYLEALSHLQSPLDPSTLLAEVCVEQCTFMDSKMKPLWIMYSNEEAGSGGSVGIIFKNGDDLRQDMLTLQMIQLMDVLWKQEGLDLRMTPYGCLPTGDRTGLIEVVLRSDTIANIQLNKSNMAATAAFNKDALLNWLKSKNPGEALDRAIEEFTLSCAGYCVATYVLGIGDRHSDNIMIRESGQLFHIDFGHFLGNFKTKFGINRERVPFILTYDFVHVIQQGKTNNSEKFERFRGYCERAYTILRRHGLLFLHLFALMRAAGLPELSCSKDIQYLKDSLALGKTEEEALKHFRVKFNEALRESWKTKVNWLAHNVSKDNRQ
To be noted: at 0.1 µM.

Assay [7] deals with T2, Phosphatidylinositol 4,5-bisphosphate 3-kinase catalytic subunit delta isoform (Homo sapiens). The conditions noted are these: at 1 µM.
In assay [8] the target is Phosphatidylinositol 4-kinase beta (Homo sapiens) (UniProt Q9UBF8). The conditions noted are these: at 0.1 µM.
Assay [9] has the same target. The conditions noted are these: at 1 µM.
Assay [10] deals with Sphingosine kinase 1 (Homo sapiens) (UniProt Q9NYA1). The conditions noted are these: at 0.1 µM.
For assay [11] the target is unchanged. The conditions noted are these: at 1 µM.
Assay [12] addresses T3, Sphingosine kinase 2 (Homo sapiens) (UniProt Q9NRA0).
T3 sequence (whole entry): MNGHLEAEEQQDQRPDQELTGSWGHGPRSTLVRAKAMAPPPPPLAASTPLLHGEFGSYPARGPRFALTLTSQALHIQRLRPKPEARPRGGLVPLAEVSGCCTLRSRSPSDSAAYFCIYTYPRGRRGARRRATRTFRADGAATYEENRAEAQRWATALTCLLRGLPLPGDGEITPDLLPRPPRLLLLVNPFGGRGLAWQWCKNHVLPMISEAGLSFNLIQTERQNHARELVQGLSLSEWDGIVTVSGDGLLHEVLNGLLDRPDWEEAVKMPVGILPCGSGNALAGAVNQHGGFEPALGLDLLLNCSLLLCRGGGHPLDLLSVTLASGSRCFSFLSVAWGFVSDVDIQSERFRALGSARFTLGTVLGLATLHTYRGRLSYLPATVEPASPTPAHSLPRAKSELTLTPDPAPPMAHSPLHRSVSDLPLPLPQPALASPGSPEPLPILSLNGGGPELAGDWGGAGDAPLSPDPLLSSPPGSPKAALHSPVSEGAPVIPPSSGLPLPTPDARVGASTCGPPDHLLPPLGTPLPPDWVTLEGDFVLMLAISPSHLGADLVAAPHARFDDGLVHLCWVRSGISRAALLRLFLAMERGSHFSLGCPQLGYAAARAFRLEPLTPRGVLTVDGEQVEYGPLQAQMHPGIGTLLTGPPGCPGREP
To be noted: at 0.1 µM.

In assay [13] the target is T3, Sphingosine kinase 2 (Homo sapiens). To be noted: at 1 µM.
In assay [14] the target is Casein kinase II subunit alpha (Homo sapiens) (UniProt P68400). To be noted: at 0.1 µM.
Assay [15] shares this target. To be noted: at 1 µM.
In assay [16] the target is T4, Inhibitor of nuclear factor kappa-B kinase subunit alpha (Homo sapiens) (UniProt O15111).
T4 sequence (whole entry): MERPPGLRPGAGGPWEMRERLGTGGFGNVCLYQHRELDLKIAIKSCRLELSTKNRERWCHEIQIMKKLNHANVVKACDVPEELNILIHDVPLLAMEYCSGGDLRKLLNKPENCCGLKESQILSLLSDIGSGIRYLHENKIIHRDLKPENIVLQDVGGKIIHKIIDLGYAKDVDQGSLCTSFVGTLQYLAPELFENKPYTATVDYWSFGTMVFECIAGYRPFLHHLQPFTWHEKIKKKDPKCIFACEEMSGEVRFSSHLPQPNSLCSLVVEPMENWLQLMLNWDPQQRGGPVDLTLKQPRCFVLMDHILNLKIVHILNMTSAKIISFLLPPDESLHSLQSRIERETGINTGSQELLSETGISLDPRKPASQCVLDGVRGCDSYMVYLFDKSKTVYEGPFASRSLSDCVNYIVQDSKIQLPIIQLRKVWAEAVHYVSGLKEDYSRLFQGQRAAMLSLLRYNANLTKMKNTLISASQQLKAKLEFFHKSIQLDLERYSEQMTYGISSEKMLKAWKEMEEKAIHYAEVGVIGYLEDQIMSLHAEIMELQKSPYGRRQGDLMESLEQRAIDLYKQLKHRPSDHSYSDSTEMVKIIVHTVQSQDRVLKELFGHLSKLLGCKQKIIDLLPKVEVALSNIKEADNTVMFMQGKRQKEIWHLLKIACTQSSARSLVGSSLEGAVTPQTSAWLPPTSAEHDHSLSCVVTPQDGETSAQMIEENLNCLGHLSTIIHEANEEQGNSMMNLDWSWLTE
The conditions noted are these: at 0.1 µM.

Assay [17] deals with T4, Inhibitor of nuclear factor kappa-B kinase subunit alpha (Homo sapiens). The conditions noted are these: at 1 µM.
Assay [18] deals with T5, Inhibitor of nuclear factor kappa-B kinase subunit beta (Homo sapiens) (UniProt O14920).
T5 sequence (whole entry): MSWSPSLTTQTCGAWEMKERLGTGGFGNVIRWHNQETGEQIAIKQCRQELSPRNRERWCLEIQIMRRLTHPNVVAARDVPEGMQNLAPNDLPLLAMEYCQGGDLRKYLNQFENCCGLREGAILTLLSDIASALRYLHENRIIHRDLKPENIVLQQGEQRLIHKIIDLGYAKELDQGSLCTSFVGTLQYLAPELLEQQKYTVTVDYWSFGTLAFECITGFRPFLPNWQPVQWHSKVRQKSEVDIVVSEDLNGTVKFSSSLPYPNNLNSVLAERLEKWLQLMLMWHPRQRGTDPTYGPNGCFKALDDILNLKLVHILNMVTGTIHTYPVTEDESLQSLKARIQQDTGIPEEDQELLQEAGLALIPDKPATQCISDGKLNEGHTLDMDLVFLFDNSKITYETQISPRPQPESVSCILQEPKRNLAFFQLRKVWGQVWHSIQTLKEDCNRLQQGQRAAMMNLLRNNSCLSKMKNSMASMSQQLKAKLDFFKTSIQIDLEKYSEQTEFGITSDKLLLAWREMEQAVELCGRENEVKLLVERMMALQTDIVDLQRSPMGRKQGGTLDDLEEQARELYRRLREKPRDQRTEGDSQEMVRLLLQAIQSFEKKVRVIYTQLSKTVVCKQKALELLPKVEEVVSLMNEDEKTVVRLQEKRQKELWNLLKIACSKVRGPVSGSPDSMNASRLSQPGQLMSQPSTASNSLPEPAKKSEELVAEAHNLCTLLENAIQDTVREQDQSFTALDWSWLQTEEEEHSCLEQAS
To be noted: at 0.1 µM.

Assay [19] has as its target T5, Inhibitor of nuclear factor kappa-B kinase subunit beta (Homo sapiens). The conditions noted are these: at 1 µM.
The target of assay [20] is T6, Inhibitor of nuclear factor kappa-B kinase subunit epsilon (Homo sapiens) (UniProt Q14164).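 Note: mean inhibition of IKKε reported, from the GSK PKIS dataset.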
T6 sequence (whole entry): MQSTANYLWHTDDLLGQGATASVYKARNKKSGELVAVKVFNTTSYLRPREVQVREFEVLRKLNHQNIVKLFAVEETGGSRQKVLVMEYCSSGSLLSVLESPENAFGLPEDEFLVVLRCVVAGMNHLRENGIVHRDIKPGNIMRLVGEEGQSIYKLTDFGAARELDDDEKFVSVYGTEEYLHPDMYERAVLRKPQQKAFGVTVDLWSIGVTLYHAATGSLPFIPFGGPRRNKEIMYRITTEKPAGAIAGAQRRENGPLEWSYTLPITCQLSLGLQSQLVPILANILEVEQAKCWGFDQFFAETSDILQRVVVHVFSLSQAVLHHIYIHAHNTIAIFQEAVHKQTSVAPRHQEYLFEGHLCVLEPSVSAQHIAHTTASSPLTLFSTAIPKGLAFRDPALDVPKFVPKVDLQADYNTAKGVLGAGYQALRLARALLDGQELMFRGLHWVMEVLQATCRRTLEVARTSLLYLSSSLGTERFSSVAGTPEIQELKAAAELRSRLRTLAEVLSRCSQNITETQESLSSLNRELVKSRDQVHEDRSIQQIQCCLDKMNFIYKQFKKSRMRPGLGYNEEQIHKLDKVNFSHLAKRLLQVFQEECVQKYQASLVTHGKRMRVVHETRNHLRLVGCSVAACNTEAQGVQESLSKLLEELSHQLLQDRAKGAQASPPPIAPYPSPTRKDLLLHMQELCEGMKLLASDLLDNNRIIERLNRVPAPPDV
To be noted: at 0.1 µM.

Sequence of SRSF protein kinase 1 (Homo sapiens) (Q96SB4 whole entry): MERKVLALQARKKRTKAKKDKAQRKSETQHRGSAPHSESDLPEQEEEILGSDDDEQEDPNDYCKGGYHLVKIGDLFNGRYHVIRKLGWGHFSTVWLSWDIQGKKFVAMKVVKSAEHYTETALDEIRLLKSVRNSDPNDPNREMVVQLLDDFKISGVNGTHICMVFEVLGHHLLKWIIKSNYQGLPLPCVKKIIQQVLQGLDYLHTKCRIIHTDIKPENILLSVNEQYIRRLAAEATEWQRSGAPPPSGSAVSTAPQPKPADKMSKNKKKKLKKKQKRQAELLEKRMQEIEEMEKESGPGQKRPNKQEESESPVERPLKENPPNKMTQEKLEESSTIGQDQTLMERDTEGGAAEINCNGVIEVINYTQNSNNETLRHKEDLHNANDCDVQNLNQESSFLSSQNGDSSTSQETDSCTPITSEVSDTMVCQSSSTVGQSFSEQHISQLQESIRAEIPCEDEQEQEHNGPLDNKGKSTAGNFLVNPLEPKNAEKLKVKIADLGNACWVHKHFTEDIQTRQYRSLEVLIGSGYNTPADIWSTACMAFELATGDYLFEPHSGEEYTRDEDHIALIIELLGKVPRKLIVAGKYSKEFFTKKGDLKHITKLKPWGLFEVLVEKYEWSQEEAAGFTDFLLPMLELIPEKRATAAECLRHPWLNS
Sequence of Phosphatidylinositol 4,5-bisphosphate 3-kinase catalytic subunit alpha isoform (Homo sapiens) (P42336 whole entry, canonical isoform): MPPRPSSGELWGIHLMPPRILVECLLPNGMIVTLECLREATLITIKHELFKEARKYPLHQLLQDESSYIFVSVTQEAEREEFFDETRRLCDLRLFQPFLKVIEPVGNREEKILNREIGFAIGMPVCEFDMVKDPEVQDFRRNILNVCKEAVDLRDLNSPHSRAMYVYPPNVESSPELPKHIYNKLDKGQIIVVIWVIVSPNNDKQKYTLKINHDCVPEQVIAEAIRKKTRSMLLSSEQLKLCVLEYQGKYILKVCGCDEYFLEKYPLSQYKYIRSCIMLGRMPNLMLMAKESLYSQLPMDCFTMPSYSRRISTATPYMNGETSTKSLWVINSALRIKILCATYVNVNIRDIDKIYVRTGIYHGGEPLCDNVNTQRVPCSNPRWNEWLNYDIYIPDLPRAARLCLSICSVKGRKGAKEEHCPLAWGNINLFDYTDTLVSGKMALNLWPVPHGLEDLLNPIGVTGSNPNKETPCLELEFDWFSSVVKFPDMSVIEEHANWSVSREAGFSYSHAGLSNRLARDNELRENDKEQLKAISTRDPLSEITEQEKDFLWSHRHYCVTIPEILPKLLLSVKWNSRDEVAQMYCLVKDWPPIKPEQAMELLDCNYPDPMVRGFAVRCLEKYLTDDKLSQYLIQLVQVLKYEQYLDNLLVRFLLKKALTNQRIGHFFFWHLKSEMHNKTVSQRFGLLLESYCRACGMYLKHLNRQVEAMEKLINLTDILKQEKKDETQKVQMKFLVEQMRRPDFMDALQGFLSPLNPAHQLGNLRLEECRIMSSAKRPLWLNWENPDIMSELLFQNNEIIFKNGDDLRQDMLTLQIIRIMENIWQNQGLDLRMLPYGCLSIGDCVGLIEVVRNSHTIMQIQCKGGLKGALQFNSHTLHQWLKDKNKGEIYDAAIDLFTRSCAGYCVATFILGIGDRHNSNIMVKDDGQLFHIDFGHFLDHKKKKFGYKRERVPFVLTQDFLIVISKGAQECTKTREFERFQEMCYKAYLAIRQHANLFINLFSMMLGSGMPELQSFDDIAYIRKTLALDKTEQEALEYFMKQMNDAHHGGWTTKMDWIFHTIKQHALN
Sequence of Sphingosine kinase 1 (Homo sapiens) (Q9NYA1 whole entry): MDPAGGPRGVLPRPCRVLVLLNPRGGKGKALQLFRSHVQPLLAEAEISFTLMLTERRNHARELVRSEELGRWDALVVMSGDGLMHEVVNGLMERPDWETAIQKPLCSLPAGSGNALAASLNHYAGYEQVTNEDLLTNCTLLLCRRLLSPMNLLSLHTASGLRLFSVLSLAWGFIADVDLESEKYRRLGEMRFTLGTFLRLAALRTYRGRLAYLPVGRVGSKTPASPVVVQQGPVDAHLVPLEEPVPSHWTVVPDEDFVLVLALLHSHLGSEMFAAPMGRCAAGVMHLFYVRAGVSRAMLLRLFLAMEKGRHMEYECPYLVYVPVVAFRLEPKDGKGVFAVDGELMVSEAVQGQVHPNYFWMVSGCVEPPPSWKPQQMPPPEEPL
Sequence of Casein kinase II subunit alpha (Homo sapiens) (P68400 whole entry, looked up): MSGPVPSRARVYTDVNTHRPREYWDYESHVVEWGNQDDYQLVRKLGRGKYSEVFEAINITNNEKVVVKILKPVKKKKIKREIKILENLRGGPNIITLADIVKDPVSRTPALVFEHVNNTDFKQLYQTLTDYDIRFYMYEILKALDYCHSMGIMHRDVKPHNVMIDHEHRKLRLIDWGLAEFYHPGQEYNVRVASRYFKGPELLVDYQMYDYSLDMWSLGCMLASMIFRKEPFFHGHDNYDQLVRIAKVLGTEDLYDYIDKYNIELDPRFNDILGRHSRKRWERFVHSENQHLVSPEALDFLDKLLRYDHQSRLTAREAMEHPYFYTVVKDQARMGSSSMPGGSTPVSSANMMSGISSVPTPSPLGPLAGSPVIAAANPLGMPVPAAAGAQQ
Sequence of Phosphatidylinositol 4-kinase beta (Homo sapiens) (Q9UBF8 2-816 limits assumed): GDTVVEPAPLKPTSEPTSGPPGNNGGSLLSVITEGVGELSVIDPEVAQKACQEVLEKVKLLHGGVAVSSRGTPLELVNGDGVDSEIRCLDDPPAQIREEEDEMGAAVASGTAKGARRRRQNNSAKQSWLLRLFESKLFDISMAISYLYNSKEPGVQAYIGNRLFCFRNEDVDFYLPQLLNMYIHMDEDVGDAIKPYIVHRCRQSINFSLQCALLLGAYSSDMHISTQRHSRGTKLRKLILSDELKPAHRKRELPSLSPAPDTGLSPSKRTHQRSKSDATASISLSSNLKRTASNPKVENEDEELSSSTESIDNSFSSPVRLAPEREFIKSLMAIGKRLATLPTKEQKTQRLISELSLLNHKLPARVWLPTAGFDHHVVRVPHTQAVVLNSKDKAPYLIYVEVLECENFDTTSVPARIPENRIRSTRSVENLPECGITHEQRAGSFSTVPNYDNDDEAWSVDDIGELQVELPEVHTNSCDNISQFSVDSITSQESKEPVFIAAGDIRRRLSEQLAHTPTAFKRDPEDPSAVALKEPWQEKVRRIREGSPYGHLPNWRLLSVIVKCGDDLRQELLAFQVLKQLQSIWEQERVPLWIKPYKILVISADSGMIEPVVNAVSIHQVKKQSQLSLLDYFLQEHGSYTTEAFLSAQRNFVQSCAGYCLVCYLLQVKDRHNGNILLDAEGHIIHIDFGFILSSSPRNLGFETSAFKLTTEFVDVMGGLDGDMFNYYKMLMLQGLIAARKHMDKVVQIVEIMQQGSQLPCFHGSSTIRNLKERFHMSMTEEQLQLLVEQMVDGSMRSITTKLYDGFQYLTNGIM

As usually defined, the inhibition is the relative decrease from the control value, in per cent. Consider `Nc1ccc(C#Cc2cncnc2Nc2ccc(OCc3cccc(F)c3)c(Cl)c2)cc1`, for which the inhibition in [1] was 2.1%; in assay [2], -1.42%; in assay [3], -0.29%; in [4], 2.27%; in assay [5], 3.14%; in assay [6], 0.98%. Besides, the inhibition is 1.62% in assay [7]; 5.59% in [8]; 0.07% in [9]; 0.21% in assay [10]; -2.59% in assay [11]; -3.76% in assay [12]. For the same compound, the inhibition in [13] is 0%; in assay [14] it was 4.6%; in assay [15] it was 2.02%; in [16] it was 0.36%; in assay [17] it was 2.27%; in [18], 4.1%. Besides, the inhibition was 4.66% in [19] and 3.63% in [20].
`CS(=O)(=O)CCNCc1nc(-c2ccc3ncnc(Nc4ccc(OCc5cccc(C(F)(F)F)c5)cc4)c3c2)cs1`: the inhibition is 2.12% in [1]; -2.46% in assay [2]; -3.03% in assay [3]; 1.85% in [4]; -0.47% in [5]; 0.76% in assay [6]. For the same compound, the inhibition is 3.63% in assay [7]; -0.59% in [8]; 0.33% in assay [9]; -1.19% in assay [10]; 1.3% in [11]; 0.09% in assay [12]. Besides, the inhibition in assay [13] was -0.46%; in assay [14] it was -0.05%; in assay [15], 1.3%; in [16], -2.52%; in assay [17] it was -0.52%; in assay [18], 3.26%. Also, the inhibition in assay [19] is 1.84%; in [20], -0.33%.
Turning to `O=C1Nc2ccc(-c3cccnc3)cc2C1=Cc1cc(Br)c(O)c(Br)c1`, the inhibition in assay [1] is 2.31%; in [2], -1.92%; in assay [3] it was -2.45%; in assay [4], 11.3%; in assay [5] it was 55.5%; in [6], -8.03%. Further, the inhibition in assay [7] was -3.91%; in [8] it was 35.2%; in assay [9], 77.7%; in [10], 5.72%; in assay [11], -0.37%; in assay [12], 0.41%. Further, the inhibition was -1.79% in assay [13]; 4.96% in assay [14]; 14.5% in assay [15]; 5.26% in [16]; 7.66% in assay [17]; 4.92% in assay [18]. Further, the values for the inhibition in assay [19] and in assay [20] were 2.14% and 3.51%, respectively.

For the origin of these results see ChEMBL document CHEMBL1961873, “Compounds: GSK PKIS; Assays: Nanosyn kinase panel” (2012).
